High-throughput results from PubChem.
Only some compounds are listed: those with a hit (about 18% of all), similar ones and a draw of the others.
Gal4-VP16 FLuc = VP16 counterscreen qHTS for inhibitors of ROR gamma transcriptional activity | 3.5% of 310,000 active | Drosophila S2 Gal4-VP16 UAS-luciferase, luminescence, 20 h | Potency, µM (top dose mostly 53.6 µM), without a hit: top-dose activity, negative = inhibition, most hits filed as inhibitors;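 also: Gal4-VP16 expression switched on by copper sulfate through the metallothionein promoter; potency is read from the fitted curve at half-maximal effect; nearly all actives have a fitted effect of over 50% in size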
RORgamma inh = qHTS for inhibitors of ROR gamma transcriptional activity. AID 2551, 2010. Drosophila S2 Gal4-RORgamma UAS-luciferase reporter, 20 h. 5.4% of 310,000 active. Potency, µM (highest dose often 53.6 µM), for inactives: at the highest dose activity change, negative = inhibition, actives largely listed as inhibitors. Nuclear receptor ROR-gamma (Mus musculus), P51450; also: potency is read from the fitted curve at half-maximal effect; nearly all actives have a fitted effect of over 60% in size
Target sequence (P51450 whole entry, looked up, the tested form may be a part): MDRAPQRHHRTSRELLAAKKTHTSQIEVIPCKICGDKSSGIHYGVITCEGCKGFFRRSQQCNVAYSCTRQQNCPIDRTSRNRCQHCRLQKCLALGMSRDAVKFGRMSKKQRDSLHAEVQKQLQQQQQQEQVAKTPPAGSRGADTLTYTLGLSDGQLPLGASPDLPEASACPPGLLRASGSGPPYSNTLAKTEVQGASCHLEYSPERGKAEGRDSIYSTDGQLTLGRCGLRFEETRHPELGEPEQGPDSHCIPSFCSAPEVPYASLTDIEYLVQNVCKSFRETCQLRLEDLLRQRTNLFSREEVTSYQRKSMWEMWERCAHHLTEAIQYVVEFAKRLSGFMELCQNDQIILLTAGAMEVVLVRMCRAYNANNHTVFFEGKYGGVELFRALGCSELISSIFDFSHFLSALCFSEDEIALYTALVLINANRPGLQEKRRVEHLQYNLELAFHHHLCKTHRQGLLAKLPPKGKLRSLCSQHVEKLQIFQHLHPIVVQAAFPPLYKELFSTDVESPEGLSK
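Schneider cells (Drosophila), stable Gal4 DBD–ROR gamma + UAS-luc; 1 hr cmpd preincubation; Cu2+ induction 700 uM final; 20 hr ambient; luminescence.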
TDP1 cell CPT = qHTS for Inhibitors of human tyrosyl-DNA phosphodiesterase 1 (TDP1): qHTS in cells in presence of CPT | chicken DT40 Tdp1-/-;hTDP1 cells + 20 nM CPT, ATP luminescence, 48 h | Potency, µM (doses to about 46.2 µM), inactives show at the top dose activity change, negative = growth inhibition, hits mostly inhibitors | 12% of 420,000 active | AID 686979, 2013; also: potency is read from the fitted curve at half-maximal effect; nearly all actives have a fitted effect of over 55% in size
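Cell growth measured by CellTiter-Glo luminescence after a minimum 48 h, 37 C compound exposure with 20 nM CPT in Tdp1-knockout DT40 cells stably expressing hTDP1, seeded 400/well; qHTS titration format.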
IL1B secr inh = qHTS for Inhibitors of Inflammasome Signaling: IL-1-beta AlphaLISA Primary Screen; 4.7% of 360,000 active; activity change, % at 57.5 µM; THP-1 LPS/ATP IL-1B secretion, AlphaLISA, 16 h; hits give low values; in the data active = activity change below about -50%; inconclusive = mostly about -30% to -49%
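Secreted IL-1B measured by AlphaLISA bead assay after 16 h compound exposure of THP-1 cells; compounds (final up to 57.5 uM) added 1 h before LPS (250 ng/mL) and ATP (1.25 mM) stimulation; lower signal means less secretion.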
LDHA inh = qHTS assay for inhibitors of human lactate dehydrogenase. purified LDHA, NADH/diaphorase-resazurin fluorescence; hits give low values. L-lactate dehydrogenase A chain (Homo sapiens), P00338. activity change, % (values are at about 110 or 230 µM). 0.15% of 480,000 active. AID 1347041, 2019; in the data active = activity change below about -30%; inconclusive = mostly about -25% to -30%;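 also: plate controls were DMSO wells for no effect and wells without enzyme for full effect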
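Enzyme activity of human lactate dehydrogenase 5 (2 nM; 0.06 mM NADH, 0.2 mM pyruvate, 5 min, RT) is measured via a resazurin/diaphorase fluorescence readout of residual NADH.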
DT40 TDP1 no CPT = qHTS for Inhibitors of human tyrosyl-DNA phosphodiesterase 1 (TDP1): qHTS in cells in absence of CPT | DT40 Tdp1-/- hTDP1 cells, no CPT, ATP luminescence, 48 h | Potency, µM (titrated, usually from 46.2 µM), without a hit: at the highest dose activity change, negative = growth inhibition, usual class: inhibitors | 15% of 420,000 active | AID 686978, 2013; also: potency is read from the fitted curve at half-maximal effect; nearly all actives have a fitted effect of over 55% in size
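Chicken DT40 Tdp1-/- cells complemented with human TDP1, screened without camptothecin (DMSO vehicle only), 400 cells/well. Compounds pin-transferred, cells incubated at 37 °C for at least 48 hr. Growth read as ATP-dependent luminescence (CellTiter-Glo, 30 min at RT).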
* = called active by the depositor; ? = inconclusive; . = no result shown; ! = repeats disagree; [ ] = remark or other dose. Unless noted, calls follow the shape of the dose curve; as a rule, active = well fitted curve in the direction sought with a large enough effect; inconclusive = small, poorly fitted or top-dose-only effect, or another doubt; inactive = no such curve, though single readings can be large; an effect the other way counts as inactive or inconclusive. Unless noted, % is scaled to controls: 0 for no effect and ±100 for the full control effect.

SMILES | Gal4-VP16 FLuc | RORgamma inh | TDP1 cell CPT | IL1B secr inh | LDHA inh | DT40 TDP1 no CPT
CCOc1ccc(NC(=O)CSCc2cc(=O)n3ccccc3n2)cc1 | . | . | . | . | -10 | .
Cc1ccc(/C=N/NC(=O)c2ccccn2)s1 | 22µM* | ? | ? | -8 | -4 | ?
Cc1nn(Cc2ccccc2Cl)c2sc(C(=O)NC(C)(C)C)cc12 | 5% | -10% | -1% | 5 | -2 | ?
CCCN1CNc2c(c(=O)[nH]c(=S)n2CCCc2ccccc2)C1 | . | . | ? | . | 0 | 13µM*
CCc1nc2ccc(C(=O)N(C)C(C)C)cn2c1N(CC)Cc1cccc(Br)c1 | . | . | ? | -8 | 1 | 15µM*
COc1ccc(CCNC(=O)c2ccc(Cl)c(S(=O)(=O)N3CCCC3)c2)cc1 | . | . | 18µM* | -1 | 1 | 23µM*
C/C(=N\NC(=O)c1cccc(Cl)c1)c1ccc(C)s1 | . | . | . | . | 4 | .
O=C(Nc1cccc(-c2csc(-c3ccccc3)n2)c1)c1cccs1 | ? | ? | 18µM* | -63* | 2 | 16µM*
Cc1cc(/C=C(\C#N)C(=O)Nc2ccccc2)c(C)n1-c1ccc2c(c1)OCO2 | 9% | 11% | ? | ? | 1 | 16µM*
Cc1ccc(-n2nnnc2CNC(=O)C(C)(C)C)cc1C | . | . | -11% | . | -1 | -10%
CCOc1ccc(S(=O)(=O)Nc2cccc(C(=O)NCCCN3CCCC3=O)c2)cc1 | . | . | -28% | 0 | -1 | -26%
CCN1CCN(C(=O)CN2C(=O)c3cccnc3Oc3ccc(Cl)cc32)CC1 | . | . | . | . | 9 | .
Cc1ccc(Nc2nnc(-c3ccc(C)c(S(=O)(=O)N4CCOCC4)c3)c3ccccc23)cc1 | . | . | 16µM* | . | -4 | 10µM*
O=C(Nc1nccs1)C(NS(=O)(=O)c1ccc(Br)s1)c1ccccc1 (stereo unspecified) | ? | 11µM* | -10% | 24 | 1 | -1%
CCN1CCN(Cc2c(O)ccc3c(=O)c(-c4ccccc4OC)coc23)CC1 | -5% | 3% | -19% | 13 | -3 | -5%
CC(C)C(=O)N(Cc1ccc(F)cc1)Cc1nc2ccccc2c(=O)[nH]1 | -24% | 11µM* | ? | 8 | -5 | ?
C1CCN(c2nc(NNc3nc(N4CCCCC4)nc(N4CCCCC4)n3)nc(N3CCCCC3)n2)CC1 | . | . | . | . | 11 | .
COc1ccc(CCn2c(=O)c3cccnc3n(Cc3cccc([N+](=O)[O-])c3)c2=O)cc1OC | 9% | -2% | -22% | 16 | -9 | -24%
CCOCCn1c(=O)c2c(nc(-n3nc(CC)cc3CC)n2C)n(C)c1=O | . | . | . | . | 1 | .
Cc1nc2ccccc2c(=O)n1/N=C/c1ccc(O)c(O)c1O | 4% | -18% | ? | 8 | 20 | ?
O=C1CSC(=S)N1N=Cc1ccccc1O | . | . | ? | 10 | 2 | 9.2µM*
Cc1cc(NC(=O)CSc2nc3cc(C(=O)NCCCOC(C)C)ccc3c(=O)n2Cc2ccco2)no1 | -11% | -1% | 18µM* | -18 | -1 | ?
Cc1ccccc1N1CC(O)(c2ccccc2)[N+]2=C1SCC2 (stereo unspecified) | ? | ? | ? | 17 | 1 | ?
CCC(C)Sc1ccc([C@@H]2[C@@H]3C(=O)N(CC)C(=O)[C@@H]3[C@]3(C(=O)OC)CCCCN23)cc1OC (stereo partly specified) | . | . | ? | -13 | 6 | ?
CCn1c2ccccc2c2nnc(SCCCn3c(=O)[nH]c4ccccc43)nc21 | ? | 5% | ? | 2 | -1 | 23µM*
SMILES | Gal4-VP16 FLuc | RORgamma inh | TDP1 cell CPT | IL1B secr inh | LDHA inh | DT40 TDP1 no CPT
CC(=O)Nc1cc(-c2ccc(N3CCN(C)CC3)cc2)cn2c(-c3ccc(S(C)(=O)=O)cc3)cnc12 | . | . | 15µM* | -24 | 6 | 21µM*
COc1cc(/C=C(/C#N)c2nc3ccccc3[nH]2)cc(OC)c1 | . | . | . | . | 15 | .
CC(Cc1cccs1)NC(=O)c1cccs1 (stereo unspecified) | 2% | 0% | 31% | -16 | -7 | -10%
Cc1ccc(NC(=O)c2cc(-c3ccco3)on2)cc1 | -24% | 21% | 15µM* | -27 | -6 | ?
CC1CCc2sc(C(=O)Nc3ccc(C(N)=O)cc3)cc2C1 (stereo unspecified) | -11% | 8% | 5% | -70* | -16 | -5%
COc1ccccc1C(=O)NNC(=O)c1ccc(F)cc1 | -15% | 29%[10 µM] | 1% | 9 | -20 | -14%
CCC(C)Nc1nc2c(c(=O)n(C)c(=O)n2C)n1Cc1cccc(C)c1 (stereo unspecified) | -22% | -9% | 1% | -18 | 4 | -21%
COCCn1c(SCC(=O)Nc2ccccc2C)nc2c(oc3ccccc32)c1=O | 6% | 6% | -28% | 0 | -8 | -25%
C=C(C)Cn1c(N2CCN(Cc3ccccc3F)CC2)nc2c1c(=O)[nH]c(=O)n2C | . | . | . | . | 4 | .
C[C@@H]1CN([C@@H](C)CO)S(=O)(=O)c2ccc(-c3cccc(C#N)c3)cc2O[C@@H]1CN(C)C(=O)c1ccc(F)cc1 | . | . | ? | -26 | 2 | 21µM*
NC(=O)c1ccccc1NC(=S)NC(=O)CCc1ccccc1 | 13% | ? | 3.7µM* | 11 | -4 | 2.6µM*
COc1cc(/C=C/c2ccnc3ccccc23)ccc1N(C)C | . | . | 2µM* | . | 6 | 2.2µM*
COc1ccc(-n2cc(-c3ccc(C)cc3)[n+]3c2SCC3)cc1 | 7.9µM* | -22% | 1.5µM* | -94* | 1 | 1.3µM*
Cc1ccc(NC(=O)Cn2cc3c(n2)CCCC3)c(Cl)c1 | . | . | -19% | . | -6 | ?
COc1cccc(/C=C/c2nc(C#N)c(N3CCCCCC3)o2)c1 | . | . | ? | . | -5 | 18µM*
CCOC(=O)c1oc2cc(OC)ccc2c(=O)c1-c1ccccc1OC | . | . | . | . | 2 | .
Cc1ccc(NC(=O)Cn2c(=O)c(C)nc3ccccc32)cc1 | 4% | 31% | -6% | 31 | -1 | -8%
Cc1ccc(OCc2cc(C(=O)N3CCCCCCC3)no2)cc1C | ? | ? | -18% | -15 | 2 | 5%
